# Experimental data reported in the supplement of paper PMC7380943.
# System: CLZ3 (HCA2 human fibroblast dual HR-NHEJ reporter)
# Assay: HR repair efficiency (tdTomato+ cells) relative to control (log10 fold); higher = more homologous recombination
# Settings: 5 µM; doxycycline 0.5 ug/mL
# 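Note: compound given one day before doxycycline, which switches on I-SceI endonuclease expression to create double-strand breaks within the integrated reporter.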
row,Structure (SMILES),HR repair efficiency (log10)
1,COC(=O)C1=CO[C@@H](O[C@@H]2O[C@H](CO)[C@@H](O)[C@H](O)[C@H]2O)[C@@H]2[C@@]3(C)O[C@H]3[C@@H](O)[C@]12O [Sesamoside],-0.1
2,COc1c(O)cc2oc(-c3ccccc3)cc(=O)c2c1O [Oroxylin-A],0.0535
3,COc1cc(O)cc(O)c1C(=O)/C=C/c1ccccc1 [Cardamonin],-0.195
4,C=CCc1ccc(OC)c(OC)c1 [Methyleugenol],0.161
5,C[C@@]12C[C@@]3(O)O[C@@H](O1)[C@]1(COC(=O)c4ccccc4)[C@H]3C[C@@]12O[C@@H]1O[C@H](CO)[C@@H](O)[C@H](O)[C@H]1O [Paeoniflorin],0.213
6,CCCCC/C=C\C/C=C\CCCCCCCC(=O)O [Linoleic Acid],-0.0026
7,C[C@@H](CC[C@@]1(O)O[C@H]2C[C@H]3[C@@H]4CC[C@@H]5C[C@@H](O[C@@H]6O[C@H](CO)[C@H](O)[C@H](O)[C@H]6O[C@@H]6O[C@H](CO)[C@@H](O)[C@H](O)[C@H]6O)CC[C@]5(C)[C@H]4CC[C@]3(C)[C@H]2[C@@H]1C)CO[C@@H]1O[C@H](CO)[C@@H](O)[C@H](O)[C@H]1O [Timosaponin b- II],-0.131
8,C[C@@H]1CC[C@@]2(OC1)O[C@H]1C[C@H]3[C@@H]4CC=C5C[C@@H](O[C@@H]6O[C@H](CO)[C@@H](O)[C@H](O[C@@H]7O[C@H](CO)[C@@H](O)[C@H](O)[C@H]7O)[C@H]6O[C@@H]6O[C@@H](C)[C@H](O)[C@@H](O)[C@H]6O)CC[C@]5(C)[C@H]4CC[C@]3(C)[C@H]1[C@@H]2C [Gracillin],-0.0532
9,CCOC(=O)c1c(C(=O)OCC)c(O)c2ccccc2c1O [Rubidate],0.128
10,CC(C)=CC[C@H](O)/C(C)=C/CO[C@@H]1O[C@H](CO)[C@@H](O)[C@H](O)[C@H]1O [Rosiridin],0.104
11,C[C@@H]1O[C@@H](O[C@H]2[C@H](OC(=O)[C@]34CCC(C)(C)C[C@H]3C3=CC[C@@H]5[C@@]6(C)C[C@H](O)[C@H](O[C@@H]7O[C@H](CO)[C@@H](O)[C@H](O[C@@H]8O[C@H](CO)[C@@H](O)[C@H](O)[C@H]8O)[C@H]7O)C(CO)(CO)[C@@H]6CC[C@@]5(C)[C@]3(C)C[C@H]4O)OC[C@H](O)[C@@H]2O)[C@H](O)[C@H](O)[C@H]1O[C@@H]1OC[C@@H](O)[C@H](O[C@@H]2OC[C@](O)(CO)[C@H]2O)[C@H]1O [Platycodin D2],-0.252
12,COc1cc(C2Oc3ccc(C4Oc5cc(O)cc(O)c5C(=O)C4O)cc3OC2CO)ccc1O (centres undefined) [Iso-Silybin],-0.241
13,O=c1ccc2ccc(O)c(O)c2o1 [Daphnetin],0.146
14,c1cc2c(cc1O[C@H]1OC[C@H]3[C@@H]1CO[C@@H]3c1ccc3c(c1)OCO3)OCO2 [Sesamolin],0.22
15,CC1CCC(C(C)C)C(O)C1 (centres undefined) [Menthol],-0.0345
16,C=C[C@H]1[C@H](O[C@@H]2O[C@H](CO)[C@@H](O)[C@H](O)[C@H]2O)OC=C2C(=O)OCC[C@]21O [Swertiamarin],-0.0353
17,"CC1(C)[C@H](OC(=O)c2ccccc2)CC[C@]2(C)C3=C([C@@H](O)C[C@@H]12)[C@@]1(C)CC[C@@]2(C)CC[C@@](C)(COC(=O)c4ccccc4)C[C@H]2[C@]1(C)CC3 [3,29-Dibenzoyl Rarounitriol]",0.103
18,C[C@@H]1CC[C@]2(C(=O)O[C@@H]3O[C@H](CO)[C@@H](O)[C@H](O)[C@H]3O)CC[C@]3(C)C(=CC[C@@H]4[C@@]5(C)CC[C@H](O)[C@@](C)(CO)[C@@H]5CC[C@]43C)[C@@H]2[C@]1(C)O [Pedunculoside],0.237
19,C=C1CCC[C@]2(C)C[C@]3(O)OC(=O)C(C)=C3C[C@@H]12 [Atractylenolide Ⅲ],0.0176
20,COc1c(O)cc2c(c1O)C(=O)c1c(cc(C)c(O)c1OC)C2=O [Aurantio-obtusin],0.0361

row,Structure (SMILES),HR repair efficiency (log10)
1,C=C[C@@H]1CNC(=S)O1 [Epigoitrin],0.212
2,Cn1c(=O)c2nc[nH]c2n(C)c1=O [Theophylline],0.0978
3,O=C(/C=C/c1ccc(O)c(O)c1)OC[C@H]1O[C@@H](OCCc2ccc(O)c(O)c2)[C@H](O)[C@@H](O)[C@@H]1O [Calceolarioside B],0.193
4,O=C(/C=C/c1ccc(O)c(O)c1)O[C@H](C(=O)O)[C@H](OC(=O)/C=C/c1ccc(O)c(O)c1)C(=O)O [Chicoric Acid],0.107
5,O=C(/C=C/c1ccc(O)c(O)c1)OC1(C(=O)O)C[C@@H](O)C(O)[C@H](O)C1 (some centres undefined) [1-Caffeoylquinic Acid],0.0171
6,COc1cc2ccc(=O)oc2c(O)c1O [Fraxetin],0.272
7,C=C(C)[C@H](CC=C(C)C)Cc1c(O)cc(OC)c2c1O[C@H](c1ccc(O)cc1O)CC2=O [Kurarinone],0.0158
8,NCCCC(=O)O [γ-Aminobutyric Acid],0.0562
9,OCC1=C[C@@H](O)[C@@H]2C=CO[C@@H](O[C@@H]3O[C@H](CO)[C@@H](O)[C@H](O)[C@H]3O)[C@H]12 [Aucubin],0.121
10,CC(C)=CC(O)C/C(C)=C/COc1c2ccoc2cc2oc(=O)ccc12 (centres undefined) [Notopterol],0.151
11,O=C(O)/C=C/c1ccccc1 [Cinnamic Acid],0.0721
12,C[N+](C)(C)CC(=O)O [Betaine],-0.337
13,Oc1ccc2c(c1)OCO2 [Sesamol],0.234
14,COc1cc2ccc(=O)oc2c(O[C@@H]2O[C@H](CO)[C@@H](O)[C@H](O)[C@H]2O)c1O [Fraxin;Fraxoside; Paviin],0.0876
15,COc1c2c(cc3oc(CO)cc(=O)c13)O[C@H](C(C)(C)O)C2 [Cimifugin],-0.0036
16,O=C(O)C1=C[C@@H](O)[C@@H](O)[C@H](O)C1 [Shikimic Acid],0.17
17,C/C1=C\CC[C@]23O[C@H]2[C@@H](OC3=O)c2c(C)coc2C1 [Linderane],0.0607
18,COc1ccc(-c2cc(=O)c3c(O)cc(O[C@@H]4O[C@H](CO[C@@H]5O[C@@H](C)[C@H](O)[C@@H](O)[C@H]5O)[C@@H](O)[C@H](O)[C@H]4O)cc3o2)cc1 [Linarin],0.00777
19,C/C1=C/CC[C@H](C)C(=O)C[C@@H](C(C)C)C(=O)C1 [Curdione],0.0177
